LGR2 inh – inhibitors of bursicon-induced Drosophila LGR2 receptor cAMP signaling; inhibition, % at 9.99 µM; 380,000 tested, 0.35% active; HEK293 LGR2, CRE-luciferase, bursicon-stimulated, 4 h; AID 720647;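 active means drop in luminescence signal, shown as inhibition above about 50% in the replicate tests, limit read from the data, passing the limit was not always enough; inconclusive means probably only some replicates passing the limit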;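 further: agonist challenge used bursicon conditioned medium at about half maximal strength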
EBV LMP1 NFkB – Epstein-Barr LMP1 NF-kappaB reporter inhibition. LMP1-induced NF-kappaB luciferase reporter cells, luminescence. inhibition, % at 12.5 µM. 350,000 tested, 0.69% active. AID 504558; in the data active means inhibition above about 41%; inconclusive means no clear call, values can overlap the other calls;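 further: 0% = neutral control wells and 100% = reference inhibitor control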
EWS-Fli inh – inhibitors of EWS/Fli oncoprotein transcriptional activity | 350,000 tested, 0.67% active | A673 NR0B1-luciferase reporter, viability-normalised | inhibition, % at 12.6 µM | AID 651661;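 active means mean inhibition of at least 50% after viability correction, with every replicate also passing that limit; inconclusive means mean reaches 50% but only one of two replicates passes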;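 further: firefly luciferase signal divided by Alamar Blue viability fluorescence both relative to DMSO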
PAX8 reporter – inhibitors of PAX8 transcriptional activity in RMG-I cells. RMG-I TPO-luciferase reporter, SteadyGlo, 24 h. inhibition, % at 12.6 µM. 360,000 tested, 1.2% active. AID 652154;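 active means mean replicate inhibition at least 60% with every replicate also reaching 60%; inconclusive means only one of the two criteria is met; inactive means mean below 60% and not all replicates reaching 60%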;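 further: luciferase light reporting Pax8 driven TPO promoter activity; plate controls were median of neutral control wells for no effect and mitoxantrone controls for full effect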
TWEAK Fn14 block – inhibitors of TWEAK-Fn14 interaction signaling. inhibition, % at 10 µM. 360,000 tested, 2% active. TWEAK-stimulated Fn14 reporter cells, luciferase luminescence, 8 h. AID 1159606; in the data active means inhibition above about 50%
TROY NFkB inh – inhibitors of TROY-dependent NF-kB signaling | Q293 LMP1-TROYcd NF-kB luciferase reporter, 4 h | inhibition, % at 10 µM | 360,000 tested, 0.98% active | AID 1347056;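 active means compounds whose plate-normalised and pattern-corrected inhibition of the luciferase reporter signal at the single screening dose is 50% or more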
* = called active by the depositor; ? = inconclusive; . = no result given; ! = not confirmed by another sample. Sampled rows, rich in hits. Any-hit rate of the full collection: about 3.1%.

SMILES	LGR2 inh	EBV LMP1 NFkB	EWS-Fli inh	PAX8 reporter	TWEAK Fn14 block	TROY NFkB inh
Fc1ccc(-[n+]2nc(Nc3ccccc3)sc2-c2c3ccccc3cc3ccccc23)cc1	26.0	1.1	31.3	86.4*	49.2	33.9
CC(=O)NC(NC(=S)Nc1ccc(N=Nc2ccccc2)cc1)C(Cl)(Cl)Cl (stereo unspecified)	.	4.7	.	-69.9	62.8*	-18.7
O=C1CCN(CCCN2CCC(=O)N(Cc3ccccc3)C2=S)C(=S)N1Cc1ccccc1	-3.9	-9.7	11.3	-15.4	23.5	5.2
Oc1ccc(Nc2ncnc3scc(-c4ccccc4)c23)cc1	-2.8	11.5	16.5	-10.3	63.3*	32.7
C/C(=N\Nc1nc2ccccc2s1)c1ccc2c(c1)OCO2	-54.4	-43.8	-25.6	-32.7	-19.9	12.1
Cc1ccccc1Nc1nc(N)nc(CSc2nc3ccccc3c(=O)n2CCCO)n1	-12.4	12.6	.	.	0.7	-6.6
CC(=O)c1ccc(NS(=O)(=O)Cc2ccc(Cl)cc2)cc1	.	-11.8	.	.	36.7	63.2*
C[C@@H]1CN([C@H](C)CO)C(=O)c2cc(C#Cc3ccccc3)cnc2O[C@H]1CN(C)C(=O)CCN1CCCCC1	6.4	.	-5.1	.	.	.
FC(F)Sc1ccc(NC(=S)N2CCN(c3ccccn3)CC2)cc1	16.4	9.0	.	8.6	56.0*	12.4
CC(=O)CC1=NC(C)(C)Cc2ccccc21	-7.0	-6.1	0.1	-6.4	20.0	52.6*
C[C@H](CO)N1C[C@H](C)[C@H](CN(C)S(=O)(=O)c2cn(C)cn2)OCCCC[C@H](C)Oc2ccc(NC(=O)c3ccccc3)cc2C1=O	-2.6	.	-12.9	-0.4	.	.
CNc1ccc(Br)cc(C(=O)/C=C/c2cc(OC)ccc2OC)c1=O	.	?	.	92.1*	6.7	-22.4
CO[C@H]1CN(C)C(=O)c2cc(NC(=O)c3cc(C)on3)ccc2OC[C@H](C)N(C)C[C@@H]1C	19.0	.	14.2	0.1	.	.
CC(=O)O[C@H]1C(=O)[C@@]2(C)[C@H]([C@H](OC(=O)c3ccccc3)[C@]3(O)C[C@H](OC(=O)[C@H](O)C(NC(=O)c4ccccc4)c4ccccc4)C(C)=C1C3(C)C)[C@]1(OC(C)=O)CO[C@@H]1C[C@@H]2O (stereo partly specified)	6.9	20.5	65.8*	36.4	23.3	7.8
Cc1ccc(Cl)cc1NC(=O)CC(O)(C(F)(F)F)C(F)(F)F	.	13.7	.	.	31.0	53.5*
CO[C@@H]1CN(C)C(=O)c2cc(NC(=O)Nc3ccccc3F)ccc2OC[C@H](C)N(CC2CC2)C[C@@H]1C	-5.3	.	-2.1	2.0	.	.
COc1ccccc1N1CCN(C(=O)c2cn(Cc3ccccc3)nc2-c2cccnc2)CC1	-11.5	-1.3	-7.4	5.4	2.9	6.1
O=S(=O)(c1ccc(Br)cc1)c1cnc2ccccc2n1	8.2	1.4	7.5	15.0	54.6*	28.1
CO[C@H]1CN(C)C(=O)c2ccc(NS(=O)(=O)c3ccc(C)cc3)cc2OC[C@H](C)NC[C@H]1C	-14.6	.	-5.1	.	.	.
O=C(Cn1nnc2ccccc2c1=O)N[C@@H](Cc1c[nH]c2ccccc12)C(=O)O	-16.9	4.2	12.1	4.2	5.0	-15.1
Cn1c(-c2ccccc2)n[nH]c1=S	10.5	-2.5	4.4	8.9	85.1*	-9.6
Oc1c(Cl)cc(Cl)cc1C=Nc1ccc2c(c1)OCCO2	.	4.6	.	-106.8	75.2*	62.9*
Cc1noc(C)c1NC(=O)Nc1ccc2c(c1)C(=O)N([C@@H](C)CO)C[C@@H](C)[C@H](CN(C)C(=O)Nc1ccc3c(c1)OCO3)O2	-4.5	.	-1.6	-19.1	.	.
CC(=O)NC[C@H]1[C@H](c2ccc(-c3ccccc3)cc2)[C@@H](CO)N1C(=O)C1CC1	-7.5	.	5.4	-18.0	.	.
CN1[C@H](C(=O)Nc2nccs2)[C@@H](CO)[C@@H]2Cn3c(ccc(/C=C/c4ccccc4)c3=O)[C@@H]21	-6.3	.	1.3	14.3	.	.
CCCCNC(=S)Nc1ccc2nc3n(c(=O)c2c1)CCCCC3	-10.8	0.5	-23.4	-18.1	-31.9	-2.0
C[C@@H]1CN([C@@H](C)CO)C(=O)c2cc(NS(C)(=O)=O)ccc2O[C@@H](C)CCCCO[C@H]1CN(C)S(=O)(=O)c1cccs1	-30.4	.	-4.7	0.9	.	.
